Assay outcomes: PubChem BioAssay, several laboratories
Shown are actives, neighbours in structure and some others; about 1.6% of the full set was active somewhere.
ABCB6 inh MLPCN – blocks the human ABCB6 transporter | Q9NP58 | K562-ABCB6 porphyrin accumulation, flow cytometry, 1 h; hits give low values | fluorescence ratio to DMSO, % at 10 µM | 360,000 tested, 0.19% active;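 active = fluorescence ratio to DMSO below 75%, the collection mean minus 3 SD; inconclusive = too few cells collected in the well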;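 also: signal is porphyrin accumulated inside mitochondria; lower ratio means ABCB6 inhibition with less porphyrin fluorescence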
Target sequence (Q9NP58 whole entry, looked up): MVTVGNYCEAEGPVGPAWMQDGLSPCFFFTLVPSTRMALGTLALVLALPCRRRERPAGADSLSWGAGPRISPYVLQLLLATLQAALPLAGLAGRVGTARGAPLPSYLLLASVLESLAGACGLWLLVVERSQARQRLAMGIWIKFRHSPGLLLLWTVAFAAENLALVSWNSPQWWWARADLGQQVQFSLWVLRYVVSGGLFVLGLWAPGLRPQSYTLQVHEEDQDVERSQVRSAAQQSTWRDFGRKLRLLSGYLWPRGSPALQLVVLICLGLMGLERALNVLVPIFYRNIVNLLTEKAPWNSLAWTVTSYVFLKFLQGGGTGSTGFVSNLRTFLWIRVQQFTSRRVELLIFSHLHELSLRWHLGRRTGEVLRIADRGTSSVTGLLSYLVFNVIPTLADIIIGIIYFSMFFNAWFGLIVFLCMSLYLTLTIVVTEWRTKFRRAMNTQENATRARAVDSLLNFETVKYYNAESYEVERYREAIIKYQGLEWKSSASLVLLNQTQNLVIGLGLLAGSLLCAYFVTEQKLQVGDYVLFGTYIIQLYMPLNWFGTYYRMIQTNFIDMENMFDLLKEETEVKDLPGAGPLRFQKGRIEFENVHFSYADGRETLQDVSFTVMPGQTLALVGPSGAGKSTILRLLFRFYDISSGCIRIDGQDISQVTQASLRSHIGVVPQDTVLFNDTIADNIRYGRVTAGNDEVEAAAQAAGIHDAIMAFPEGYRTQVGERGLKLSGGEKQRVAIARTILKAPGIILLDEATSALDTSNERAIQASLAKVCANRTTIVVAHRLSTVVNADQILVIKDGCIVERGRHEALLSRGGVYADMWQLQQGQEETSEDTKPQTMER
N-glyco inh – blocks N-linked glycosylation in D54 reporter cells; AID 588692; D54 ERlucT glycosylation luciferase reporter, 24 h; percent of 100 nM tunicamycin response; 360,000 tested, 0.23% active; reporter increase, % at 12.5 µM;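 active = mean luciferase reporter signal, scaled so untreated is 0 and the glycosylation-blocking control 100, at or above a set limit in every replicate; inconclusive = mean reaches the limit but not every replicate does; inactive = mean below the limit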;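 also: luciferase carries N-glycosylation sites so blocking glycosylation raises the light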
RAD54 branch – RAD54 (human) branch migration inhibition; Q92698; RAD54 Holliday junction branch migration, FAM/BHQ fluorescence; 360,000 tested, 0.14% active; inhibition, % at 10.4 µM;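 active = mean normalized replicate activity at least 40 and at least half of replicates scoring 40 or more; inconclusive = only one of the two criteria met; inactive = mean below 40 and under half of replicates reaching 40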;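 also: inhibitors cause a drop in the FAM fluorescence signal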
Myeloid diff 2 – myeloid differentiation induction; 360,000 tested, 1% active; calls only at 10 µM; ER-HoxA9 myeloid progenitors, lysozyme-GFP differentiation, flow cytometry;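 active = normalized GFP-positive differentiation at or above the plate's own cutoff, the solvent-only control mean plus 3 SD; inconclusive = no clear call, values can overlap the other calls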;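 also: cells exposed to compound for four days before flow analysis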
Vif imaging – inhibitors of HIV Vif. inhibition, % at 7.49 µM. HEK293T cells, Vif self-association by quenched fluorescence, imaging, 24 h. 340,000 tested, 0.35% active; in the data active = inhibition above about 50%, passing the limit was not always enough; inconclusive = no clear call, values can overlap the other calls; inactive = below about 31%
Large screens that a line does not name were inactive.

O=C(C1CCC1)N1CC[C@@H]2[C@H](CO)Nc3ccc(-c4cccc(F)c4)cc3[C@@H]21	none (no result: ABCB6 inh MLPCN, N-glyco inh, Myeloid diff 2, Vif imaging)
CCOC(=O)c1c(C)[nH]c(C(=O)OCC(O)=C(C#N)c2nc3ccccc3[nH]2)c1C	none (no result: RAD54 branch)
CCCNC(=O)Nc1ccc2c(c1)C(=O)N(C)[C@@H]1CC[C@@H](CC(=O)O)O[C@@H]1CO2	none (no result: ABCB6 inh MLPCN, N-glyco inh, Myeloid diff 2, Vif imaging)
CCN(CC)c1ccc(/C=C2\CCC(/C=C(/C#N)C(=O)Nc3ccccc3F)=C2N2CCOCC2)cc1	none (no result: RAD54 branch)
Cc1cccc(-c2ccc([C@@H]3[C@@H](CO)N4CCCCN(S(=O)(=O)c5cccs5)C[C@@H]34)cc2)c1	none (no result: ABCB6 inh MLPCN, N-glyco inh, Myeloid diff 2, Vif imaging)
CCOC(=O)c1cn(-c2ccc([N+](=O)[O-])cc2)c2cc(Cl)c([N+](=O)[O-])cc2c1=O	Myeloid diff 2 active (no result: RAD54 branch)
Cc1nc2ncnn2c(C)c1Cc1cccc(C(F)(F)F)c1	Myeloid diff 2 active
Cc1ccc(C(=O)c2no[n+]([O-])c2C(=O)c2ccc(C)cc2)cc1	ABCB6 inh MLPCN 67.0 (no result: RAD54 branch)
C[C@@H]1CCCCO[C@H](CN(C)C(=O)Nc2ccc3c(c2)OCO3)[C@H](C)CN([C@H](C)CO)C(=O)c2cc(NC(=O)CCCN(C)C)ccc2O1	none (no result: ABCB6 inh MLPCN, N-glyco inh, Myeloid diff 2, Vif imaging)
Cc1ccc(C(=O)NC(=C(Cl)Cl)S(=O)(=O)c2ccccc2)cc1	N-glyco inh inconclusive (no result: RAD54 branch)
Cc1nnc(SCCn2c(N3CCC(C)CC3)nc3c2c(=O)[nH]c(=O)n3C)s1	Myeloid diff 2 active
COc1ccccc1C#Cc1cnc2c(c1)C(=O)N([C@@H](C)CO)C[C@@H](C)[C@@H](CN(C)C(=O)CC1CC1)O2	none (no result: ABCB6 inh MLPCN, N-glyco inh, Myeloid diff 2, Vif imaging)
CCOC(=O)N1CCc2cc(OC)c(OC)c3c2c1cc1cc(OC)c(OC)cc13	N-glyco inh 26.1 (no result: RAD54 branch, Myeloid diff 2)
CCNc1nc(C)nc2c1oc1ccccc12	ABCB6 inh MLPCN 67.0
Cc1noc(C)c1S(=O)(=O)Nc1ccc2c(c1)C(=O)N([C@H](C)CO)C[C@H](C)[C@H](CN(C)C(=O)CCCN(C)C)OCCCC[C@H](C)O2	none (no result: ABCB6 inh MLPCN, N-glyco inh, Myeloid diff 2, Vif imaging)
O=C(CCC(=O)N1CCCC1)Nc1nnc(C2CCCCC2)s1	none
Cn1c(C(=O)O)c(C=O)c2ccccc21	none
CCc1ccc2nc(SCC(=O)Nc3ccccc3N3CCOCC3)c(C#N)cc2c1	Myeloid diff 2 active (no result: RAD54 branch)
O=C(NCC[C@@H]1CC[C@@H](NC(=O)C2CCOCC2)[C@H](CO)O1)c1ccc(F)cc1	none (no result: ABCB6 inh MLPCN, N-glyco inh, Myeloid diff 2, Vif imaging)
C/C(=N\OCC(=O)NCC(F)(F)F)c1cc2ccccc2o1	none (no result: RAD54 branch)
COc1ccccc1S(=O)(=O)N1CC[C@@H]2[C@H]1c1cc(-c3ccccc3F)ccc1N[C@@H]2CO	none (no result: ABCB6 inh MLPCN, N-glyco inh, Myeloid diff 2, Vif imaging)
O=S(=O)(N[C@@H]1CC[C@H](CCn2cc(C3(O)CCCC3)nn2)O[C@H]1CO)c1ccc(F)cc1	none (no result: ABCB6 inh MLPCN, N-glyco inh, Myeloid diff 2, Vif imaging)
Cc1cc(C(=O)COC(=O)C23CC4CC(CC(O)(C4)C2)C3)c(C)n1-c1c(C)n(C)n(-c2ccccc2)c1=O	none
O=C(C[C@H]1C[C@@H]2c3cc(NC(=O)Nc4ccc(F)cc4)ccc3O[C@@H]2[C@@H](CO)O1)NCC(F)(F)F	none (no result: ABCB6 inh MLPCN, N-glyco inh, Myeloid diff 2, Vif imaging)
COc1ccc(CN(C)C[C@@H]2Oc3ccc(NC(=O)Nc4ccc5c(c4)OCO5)cc3C(=O)N([C@H](C)CO)C[C@H]2C)cc1	RAD54 branch 66.8 (no result: ABCB6 inh MLPCN, N-glyco inh, Myeloid diff 2, Vif imaging)
CC(=O)Nc1cccc(-c2ccnc3c2CC(C)(C(=O)Nc2cccc(C(C)=O)c2)O3)c1 (stereo unspecified)	N-glyco inh 29.8
O=C(CCl)Nc1cccc(Oc2cnccn2)c1	ABCB6 inh MLPCN 7.0
Cc1cc2cc(CN(Cc3cccs3)S(=O)(=O)c3ccc4c(c3)OCCO4)c(=O)[nH]c2cc1C	none (no result: RAD54 branch)
COc1ccc(C=Nc2cccc3c(=O)[nH][nH]c(=O)c23)c2ccccc12	none
CN1c2cccc3cccc(c23)N(C)C1c1cccs1	none (no result: RAD54 branch)
Cc1cccc([C@@H]2[C@@H]3C(=O)N(Cc4ccccc4)C(=O)[C@@H]3[C@]3(Cc4ccc(Cl)cc4)C(=O)N(c4cccc(Br)c4)C(=O)N23)c1	Myeloid diff 2 active (no result: Vif imaging)
O=C(NC(=S)Nc1cc(Cl)ccc1O)c1cccc(Br)c1	Myeloid diff 2 active
CC1CCN(S(=O)(=O)c2ccc(NC(=O)Cn3nnc(-c4ccccc4)n3)cc2)CC1	N-glyco inh 46.6
CCN1/C(=C/c2cc[n+](C)cc2)C=Cc2cc(C)ccc21	Myeloid diff 2 active (no result: RAD54 branch)
Cc1ccc(S(=O)(=O)N2C[C@H]3n4c(=O)ccc(=O)n4C[C@H](OC(=O)NC4CC4)[C@@]3(O)C2)cc1	Myeloid diff 2 active
O=C(COC(=O)c1ccc([N+](=O)[O-])o1)NC1CCCCC1	none
O=C1/C(=C\c2cccnc2)SC(=S)N1c1ccc(F)cc1	Myeloid diff 2 active
O=C1N[C@H]2CC=C[C@H]2N(Cc2cccs2)c2ccccc21	N-glyco inh 54.1
CCOC(=O)c1c(C)nc2sc(C(=O)Nc3ccccc3)c(N)c2c1-c1ccc(OC)cc1	Myeloid diff 2 active
C[C@@H]1CCCCO[C@H](CN(C)C(=O)NC2CCCCC2)[C@H](C)CN([C@H](C)CO)C(=O)c2cc(NC(=O)NC3CCCCC3)ccc2O1	none (no result: ABCB6 inh MLPCN, N-glyco inh, Myeloid diff 2, Vif imaging)
COc1ccc(S(=O)(=O)N(C)C[C@@H]2OCCCC[C@@H](C)Oc3ccc(NS(=O)(=O)c4ccc(F)cc4)cc3C(=O)N([C@H](C)CO)C[C@H]2C)cc1	none (no result: ABCB6 inh MLPCN, N-glyco inh, Myeloid diff 2, Vif imaging)
C[C@@H]1CN([C@@H](C)CO)C(=O)c2cc(NS(=O)(=O)c3ccc(F)cc3)ccc2O[C@@H](C)CCCCO[C@@H]1CN(C)C(=O)Nc1cccc2ccccc12	none (no result: ABCB6 inh MLPCN, N-glyco inh, Myeloid diff 2, Vif imaging)
Cc1ccc(CNCCCSc2ncccn2)cc1	Vif imaging 60.0
O=C(CNS(=O)(=O)c1ccccc1)OCC(=O)c1c[nH]c2ccccc12	Myeloid diff 2 active
CO[C@@H]1CN(C)C(=O)c2ccc(NS(=O)(=O)C3CCCCC3)cc2OC[C@H](C)NC[C@H]1C	none (no result: ABCB6 inh MLPCN, N-glyco inh, Myeloid diff 2, Vif imaging)
CCCCNC(=O)CO/N=C(\C)c1cc2ccccc2o1	Myeloid diff 2 active
O=C(CN1C2CCCC1CC(NC(=O)C1CCCCC1)C2)Nc1ccccc1C(F)(F)F (stereo unspecified)	Myeloid diff 2 active
CCc1ccc(OCc2cccc(C(=O)N/N=C\c3cnn(C)c3C)c2)cc1	Myeloid diff 2 active
CCCOc1ccc(F)cc1-c1cc(C(=O)Nc2ccc(OC)c(OC)c2)[nH]n1	none
O=C(Nc1ccc(N2CCOCC2)cc1)c1cccc2c(Br)cccc12	none
C[C@@H]1CCCCO[C@H](CN(C)C(=O)Cc2ccccc2)[C@@H](C)CN([C@H](C)CO)C(=O)c2cc(NS(=O)(=O)c3ccc(Cl)cc3)ccc2O1	none (no result: ABCB6 inh MLPCN, N-glyco inh, Myeloid diff 2, Vif imaging)
OCC(O)C1OC(Nc2ccc(Cl)cc2)C(O)C1O (stereo unspecified)	Myeloid diff 2 active (no result: RAD54 branch)
O=C(Nc1ccccc1N1CCOCC1)c1ccc2nc[nH]c2c1	N-glyco inh 27
CCSc1nnc2ccc(-c3ccc(OC)c(OC)c3)nn12	Myeloid diff 2 active
O=C(/C=C\Nc1ccc2c(c1)OCO2)c1cccs1	Vif imaging 66.2
O=C(NC(=S)Nc1cccnc1)c1cccc(Br)c1	none
C=C(NC(=O)C(=C)NC(=O)c1csc(C2=NC3c4csc(n4)C4NC(=O)c5csc(n5)C(C(C)(O)C(C)O)NC(=O)C5CSC(=N5)/C(=C/C)NC(=O)C(C(C)O)NC(=O)c5csc(n5)C3(CC2)NC(=O)C(C)NC(=O)C(=C)NC(=O)C(=C)NC(=O)C(C(C)C)NC2C=Cc3c(C(C)O)cc(nc3C2O)C(=O)OC4C)n1)C(N)=O (stereo unspecified)	Vif imaging 176 (no result: RAD54 branch, Myeloid diff 2)
